DT40 TDP1 no CPT: qHTS for Inhibitors of human tyrosyl-DNA phosphodiesterase 1 (TDP1): qHTS in cells in absence of CPT | Potency, µM (series often up to 46.2 µM), most hits filed as inhibitors | hit rate 15% among 420,000 | DT40 Tdp1-/- hTDP1 cells, no CPT, ATP luminescence, 48 h | AID 686978, 2013; also: nearly all actives have a fitted effect of over 55% in size
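No-CPT arm: Tdp1-/-;hTDP1 DT40 cells (400/well) plus compounds, incubated ≥48 hr at 37 °C. Readout CellTiter-Glo luminescence.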
KB-V1 cytotox: kills drug-selected multidrug resistant KB-V1 cells | KB-V1 MDR cells viability, CellTiter-Glo, 72 h | Potency, µM (series often up to 46.1 µM), hits mostly cytotoxic | hit rate 3.4% among 400,000; also: nearly all actives have a fitted effect of over 60% in size
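Potencies derive from concentration-effect curves fitted to normalized luminescence (CellTiter-Glo) of KB-V1 cells treated for 72 h at 37 degrees C in phenol-red-free DMEM containing 10% FBS.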
HT1080-NT tox: kills 2HG-producing HT-1080-NT fibrosarcoma cells. AID 686970. hit rate 1.6% among 360,000. HT-1080-NT fibrosarcoma viability, CellTiter-Glo ATP luminescence, 48 h. Potency, µM (top dose mostly 46.1 µM), hits mostly cytotoxic;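 also: NT is the 2HG producing partner of a matched IDH1 knockdown line; nearly all actives have a fitted effect of over 55% in size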
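Luminescent CellTiter-Glo readout after 48 hours of compound exposure at 37 degrees C defined viability of HT-1080-NT cells. Activity was normalized to DMSO wells and cell-free media wells; concentration-response curves were fitted and assigned curve classes.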
DT40 TDP1 CPT: growth inhibition of DT40 Tdp1-/-;hTDP1 cells with camptothecin (screen for TDP1 inhibitors); hit rate 12% among 420,000; Potency, µM (highest dose often 46.2 µM), usual class: inhibitors; chicken DT40 Tdp1-/-;hTDP1 cells + 20 nM CPT, ATP luminescence, 48 h; also: nearly all actives have a fitted effect of over 55% in size
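Chicken DT40 Tdp1-/- cells stably complemented with human TDP1 were seeded at 400 cells/well in medium containing 20 nM camptothecin, exposed to pin-transferred compounds, and grown at 37 °C for at least 48 hr. Viability was read as ATP luminescence.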
KB-3-1 tox: KB-3-1 parental cell cytotoxicity | KB-3-1 viability, CellTiter-Glo ATP luminescence, 72 h | Potency, µM (titrated, usually from 46.1 µM), usual class: cytotoxic | hit rate 1.4% among 400,000 | AID 1347075; also: nearly all actives have a fitted effect of over 60% in size
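Cytotoxicity measured as CellTiter-Glo luminescence after 72 h at 37 C. Compound titrations were pinned onto drug-naive KB-3-1 parental adenocarcinoma cells grown in DMEM with 10% FBS, and normalized data fitted to concentration-response curves.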
HT1080 IDH1KD tx: toxicity to HT-1080 IDH1 knockdown cells (counter line); HT-1080 IDH1 knockdown viability, ATP luminescence, 48 h; hit rate 2% among 360,000; Potency, µM (top dose mostly 46.1 µM), most hits filed as cytotoxic
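Viability of IDH1-knockdown HT-1080 fibrosarcoma cells was assessed by CellTiter-Glo after 48 h at 37 °C with titrated compound; concentration-effect curves were classified by fit quality and response size.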
Numbers stand for hits; – = inactive; ? = inconclusive; · = no result shown; [ ] = dose if it differs, or a comment. A selection: hits, their analogues and other compounds. The true share with any hit is near 19%. Calls follow the shape of the dose curve; as a rule, active = well fitted curve in the direction sought with a large enough effect; inconclusive = small, poorly fitted or top-dose-only effect, or another doubt; inactive = no such curve, though single readings can be large; an effect the other way counts as inactive or inconclusive.

SMILES | DT40 TDP1 no CPT | KB-V1 cytotox | HT1080-NT tox | DT40 TDP1 CPT | KB-3-1 tox | HT1080 IDH1KD tx
CCOc1ccc(N2C(=O)CC(N3CC(C)OC(C)C3)C2=O)cc1 (stereo not drawn) | – | – | – | – | – | –
COc1ccc(/C=C(\C#N)c2nc3ccc(C)cc3[nH]2)cc1Oc1ccc(C(F)(F)F)cc1[N+](=O)[O-] | 16.4µM | ? | – | ? | – | –
Oc1ccccc1Nc1nc(NCc2ccccc2)c2ccccc2n1 | 12µM | 21µM | ? | 12µM | 23µM | ?
O=C(CCN1CCC(c2ccc(Cl)s2)=N1)c1ccc(Cl)s1 | ? | – | – | ? | – | –
Cc1ccc(NC(=S)NC(=O)C2CCCCC2)c(Br)c1 | 14.6µM | – | ? | ? | – | ?
CCOC(=O)c1ccc(Oc2nc(NC(C)(C)C)nc(N(C)C)n2)cc1 | 20.6µM | – | ? | 13µM | – | ?
CC(C)c1ccc(NC(=O)C2CCN(c3ncnc4c3nc3n4CCCCC3)CC2)cc1 | ? | – | – | ? | – | –
COc1ccc(Oc2ncc3nc(-c4ccc(OC)cc4)c(=O)n(C)c3n2)cc1 | – | · | · | – | · | ·
COC(=O)CSc1nc2ccccn2c(=O)c1C=O | – | – | – | – | – | –
O=C(NCc1ccccc1)N1CCC(Cc2ccccc2)CC1 | ? | – | – | ? | – | –
CCOc1ccccc1NC(=O)c1ccccc1-c1ccccc1 | 23µM | – | – | ? | – | –
O=C(Cc1ccc(F)cc1)N1CCC(CC2CC(c3cccc(Br)c3)=NO2)(C(=O)NCC2CCCCC2)CC1 (stereo not drawn) | ? | – | – | ? | – | –
COc1ccc2c(c1)N(C)/C(=C/c1cccc[n+]1C)S2 | 0.01µM | – | ? | 0.26µM | 1.6µM | 13µM
Cn1c(SCC(=O)c2ccc3c(c2)OCO3)nnc1C1COc2ccccc2O1 (stereo not drawn) | 16µM | ? | – | 21µM | – | –
Cc1cccc(N2CCN(CCCNC(=O)c3nnc(Cc4c(F)cccc4Cl)o3)CC2C)c1 (stereo not drawn) | ? | – | · | 23.1µM | – | ·
Nc1nc(-c2ccccc2)cn1/N=C/c1ccccc1 | 23µM | – | ? | ? | – | ?
N#Cc1nc(Cc2cccc3ccccc23)oc1NCc1ccco1 | – | ? | –[9.24 µM] | – | – | ?
O=C(O)CC1(CC(=O)N2CCC(C(=O)O)CC2)CCCC1 | – | – | – | – | – | –
CC1CC(C)CN(CCCNC(=O)CN2C(=O)c3cccnc3Oc3ccc(Cl)cc32)C1 (stereo not drawn) | – | ? | – | – | – | –
O=C(Nc1ccccc1Cl)N1CCN(c2ccc3nnc(-c4ccc(F)cc4)n3n2)CC1 | 16µM | – | – | 18µM | – | –
COc1cccc(C(c2c(NC(=O)c3ccccc3)sc(C)c2C)N2CCN(C)CC2)c1 (stereo not drawn) | ? | 21µM | – | ? | ? | –
Cc1cccc(N2CCN(C(=O)Cn3ncc4c3-c3ccccc3OC4)CC2)c1C | 16µM | – | · | 18µM | – | ·
CCNC(=O)C1(C)CCCN(C(=O)c2sccc2C)C1 (stereo not drawn) | – | ? | – | – | – | –
CC(C)N(Cc1ccccc1)C(=O)Cn1ncc2c([nH]c3ccccc32)c1=O | ? | – | · | – | – | ·
CCC(C)C(=O)N1c2ccccc2C(=C2SC(C(=O)OC)=C(C(=O)OC)S2)C(=S)C1(C)C (stereo not drawn) | 12.6µM | ? | ? | 11.2µM | ? | ?
SMILES | DT40 TDP1 no CPT | KB-V1 cytotox | HT1080-NT tox | DT40 TDP1 CPT | KB-3-1 tox | HT1080 IDH1KD tx
Fc1cccc(NC(=S)N2CCn3cccc3C2c2cccnc2)c1 (stereo not drawn) | – | ? | – | – | – | –
Cn1c(=O)c2c(nc(CN3CCc4ccccc4C3)n2CCCO)n(C)c1=O | ? | ? | – | – | – | –
CCOC(=O)/C(=C\C=C1/Sc2cc(OCC)c(OCC)cc2N1CC)C(C)=O | 2.3µM | ? | – | 1.8µM | – | –
Cc1ccccc1C(=O)N1CCc2c(cnc(C)c2CNC(=O)CN2CCCCC2)C1 | – | · | · | – | · | ·
COCc1ccc(O)c2ncccc12 | 4.61µM | 11.6µM | 4.61µM | 4.61µM | 14.6µM | 5.8µM
COCC(C)NC(=O)CCS(=O)(=O)c1nc(-c2ccc(OC)cc2)cc(C(F)(F)F)n1 (stereo not drawn) | 4.6µM | – | ? | 4.1µM | – | 23µM
O=C1CC(c2ccccc2)Cc2nc(NCc3ccco3)ncc21 (stereo not drawn) | ? | 16µM | – | – | – | –
CCc1ccc(S(=O)(=O)c2cn(CC(=O)Nc3ccc(C)cc3)c3ccccc3c2=O)cc1 | ? | ? | · | – | – | ·
Cc1c(C(=O)N(Cc2cccc(F)c2)C2CCS(=O)(=O)C2)oc2cc(Br)ccc12 (stereo not drawn) | 18.4µM | – | · | ? | – | ·
COc1ccc(Cc2nnc(N/N=C/c3ccc(O)cc3O)[nH]c2=O)cc1OC | 5.8µM | – | ? | 5.8µM | ? | ?
O=C(/C=C/NNC(=O)c1ccccc1O)c1ccccc1 | 16µM | – | – | ? | ? | ?
C/C(=N/NC(=O)c1cc(-c2ccccc2)nc2c(Cl)cccc12)c1cccnc1 | – | · | – | – | · | ?
Cc1ccc(-n2ncc3c(N4CCN(c5ccccc5)CC4)ncnc32)c(C)c1 | 4.61µM | 2.31µM | – | 5.8µM | ? | –
O=C(Nc1cc(S(=O)(=O)N2CCCCCC2)ccc1OCC(F)(F)F)c1cnccn1 | ? | – | – | ? | – | –
CC(C)c1c(C(=O)Nc2ccccc2)c(-c2ccccc2)c(-c2ccc(F)cc2)n1CC[C@@H](O)C[C@@H](O)CC(=O)O | 15µM | · | · | ? | · | ·
Cc1ccccc1NC(=O)c1c(NC(=O)c2ccccc2)sc2c1CCC2 | – | – | · | – | – | ·
CCn1c(C)nc2cc(C(=O)NNC(=S)Nc3ccccc3)ccc21 | – | – | – | – | – | –
COc1ccc(Cl)cc1NC(=O)CN(C)C(=O)c1cc(C)oc1C | – | – | – | – | – | –
COc1ccccc1C(=O)NNC(=S)NC(=O)c1ccco1 | 7.3µM | – | – | 12µM | – | ?
CCCCc1[nH]c(=O)c(C#N)c2c1CCCC2 | – | ? | – | – | – | ?
O=S(=O)(N=S(N1CCCCC1)N1CCCCC1)c1ccccc1 | ? | – | – | 9.2µM | – | –
COC(=O)c1ccc(Cl)cc1NC(=O)N(Cc1ccc(C)o1)C1CCN(C(C)=O)CC1 | 15µM | – | · | ? | – | ·
CCn1c(C)cc(/C=C2/SC(=O)N(C(C)C(=O)OC)C2=O)c1C (stereo not drawn) | 21µM | – | ? | ? | ? | –
CCN(C(=O)COC(=O)c1ccc(=O)n(Cc2ccccc2)n1)C1CCCCC1 | – | – | – | – | – | –

Assay outcomes deposited in PubChem BioAssay by National Center for Advancing Translational Sciences (NCATS).
